Laboratory results as given in PubChem BioAssay.
Active and inactive are the calls of the source.

Tests used:
[1] = A549 cell viability effects, profiling panel, calcein-AM fluorescence, 48 h, basal (AID 1162); conditions: higher = more signal
[2] = adipocyte viability effects, profiling panel, cell-based, 3T3-L1 adipocytes, calcein-AM fluorescence, 48 h, basal (AID 1163); conditions: 3T3-L1 adipocytes viability, higher = more signal
[3] = HepG2 cell viability effects, profiling panel, calcein-AM fluorescence, 48 h, basal (AID 1164); conditions: higher = more signal
[4] = MM1S cell viability effects, profiling panel, calcein-AM fluorescence, 48 h, basal (AID 1165); conditions: higher = more signal;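 further: viability of MM1S multiple myeloma cells under basal unstimulated conditions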
[5] = basal RPMI8226 viability, no added stimulus, profiling panel, cell-based, calcein-AM fluorescence, 48 h, PK04 Diversity Set (AID 1166); conditions: RPMI8226 myeloma viability, higher = more signal;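 further: cells grown under basal conditions without added stimulus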
[6] = basal HepG2 mitochondrial membrane potential changes, profiling panel, cell-based, JC-1 fluorescence, 24 h, 100 nL compound (AID 1167); conditions: higher = more signal
[7] = basal 3T3-L1 adipocyte mitochondrial potential changes, profiling panel, cell-based, JC-1 fluorescence, 3T3-L1 adipocytes, 24 h, 100 nL compound (AID 1168); conditions: JC-1 mitochondrial fluorescence, higher = more signal, called active from +8 up or from −8 down
[8] = basal RPMI8226 mitochondrial membrane potential changes, profiling panel, cell-based, JC-1 fluorescence, 24 h, 100 nL compound (AID 1169); conditions: RPMI8226 myeloma, JC-1 mitochondrial potential fluorescence, higher = more signal
[9] = basal MM1S mitochondrial membrane potential changes, profiling panel, cell-based, JC-1 fluorescence, 24 h, 100 nL compound (AID 1170); conditions: higher = more signal
[10] = A549 lung cancer cell viability effects, profiling panel, resazurin fluorescence, 24 h, PK04 Diversity Set (AID 1171); conditions: higher = more signal, called active from +8 up or from −8 down
Further: test concentration not given here.

Structure (SMILES)	z-score [1]	z-score [2]	z-score [3]	z-score [4]	z-score [5]	z-score [6]	z-score [7]	z-score [8]	z-score [9]	z-score [10]
O=C1O[C@H](Cc2ccccc2)[C@@H]2[C@H]3C=CCCC=C3CN2[C@H]1Cc1ccc(O)cc1	0.405	-0.276	0.146	-3.14	-0.148	-2.65	-0.639 (inactive)	-1.05	-1.69	0.745 (inactive)
C=CC[C@@]1(C(=O)N(C)C)N=C(c2ccc(OCCCO)cc2)O[C@@H]1c1ccccc1CN=[N+]=[N-]	1.01	-0.114	1.41	-1.81	-1.58	1.67	0.53 (inactive)	-0.797	-0.479	0.189 (inactive)
CCC(CC)C(O)C1C=CC2C(=O)N(c3ccccc3)C(=O)C2N1Nc1ccccc1F (stereo not given)	0.21	0.561	1.09	1.38	0.523	0.387	-0.147 (inactive)	-0.231	-0.817	0.0513 (inactive)
Cc1ccc(S[C@]2(C(=O)NC(C)C)CC(=O)N(C3CCCCC3)[C@@H]2c2ccc(CO)cc2I)cc1	-0.0909	0.0617	-0.938	-2.07	-2.68	1.06	-0.0605 (inactive)	-0.351	-1.12	0.81 (inactive)
NC(=O)N1C(=O)C2C(C1=O)C1C=C(CCCO)C2C(c2ccc(CN3CCCC3)cc2)N1Cc1sc2ccccc2c1Cl (stereo not given)	-0.142	-0.501	-0.389	-2.67	0.0222	0.916	-0.753 (inactive)	0.0845	0.423	-0.301 (inactive)
O=C1O[C@@H](c2ccccc2)[C@@H](c2ccccc2)N2[C@@H](c3ccc(OCCO)cc3)[C@]3(C(=O)Nc4ccc(C#CC5(O)CCCCCC5)cc43)[C@@H](C(=O)O)[C@H]12	0.942	0.297	1.36	0.213	0.342	-0.969	-0.448 (inactive)	-0.169	0.0439	1.12 (inactive)
CCCCCCc1nc(Cc2cc(OC)c(OC)c(OC)c2)cc2c1[Si](C(C)C)(C(C)C)O[C@H]2c1ccccc1	-0.106	-0.267	-0.492	-1.09	-3.49	1.03	-0.462 (inactive)	-0.566	-0.116	2.45 (inactive)
CC(C)C[C@@H]1NC(=O)[C@@]23C(=O)N[C@@H](Cc4ccccc4)C2[C@H](C)[C@@]2(C)O[C@H]2C3/C=C/C/C=C\CNC(=O)CNC1=O (stereo not given in full)	0.201	0.97	-0.47	-0.288	-0.174	-0.572	-0.159 (inactive)	0.149	0.694	-0.624 (inactive)
O=C1C2C=CC(C(O)c3ccc([N+](=O)[O-])cc3)N(Nc3ccccc3F)C2C(=O)N1c1ccccc1 (stereo not given)	-0.353	-0.923	-1.16	0.375	-0.958	-1.5	-2.27 (inactive)	-0.268	-0.127	-0.364 (inactive)
CC(C)N1C(=O)C[C@@](C(=O)NCCN2CCOCC2)(c2ccc([N+](=O)[O-])cc2)[C@H]1c1ccc(CO)cc1	-0.827	-0.641	-0.235	-0.617	0.0859	0.0432	-0.279 (inactive)	-0.95	-0.672	1.05 (inactive)
C=CCN1C(=O)[C@@]2(O[C@@H](CCn3cc([C@H](O)c4ccccc4)nn3)[C@H]([Si](C)(C)c3ccc(OC)cc3)[C@H]2C)c2cc(N3C(=O)c4cccc5cccc3c45)ccc21	0.248	-0.0484	-1.93	-1.87	-4.04	0.319	-0.127 (inactive)	-0.929	-1.37	-1.94 (inactive)
COC(=O)[C@@]1(Cc2ccccc2)[C@H]2c3cc(C(=O)N(C)C)n(Cc4ccc(S(C)(=O)=O)cc4)c3C[C@H]2CN1C(=O)c1ccccc1	-1.12	1.09	-0.827	0.0168	-1.39	2.64	-1.06 (inactive)	-0.656	0.485	-1.59 (inactive)
CCOC(=O)C[C@H]1[C@H](OC(=O)Cc2ccc3c(c2)OCO3)[C@@H](NC(=O)Cc2ccc(OC)cc2)c2cc(OCCCO)ccc2N1C(=O)Cc1ccc(OC)cc1	2.07	1.17	1.57	0.405	-0.658	1.34	0.376 (inactive)	0.229	-0.88	-0.379 (inactive)
C=CCNC(=O)[C@H]1[C@@H]2C(=O)O[C@@H](c3ccccc3)[C@@H](c3ccccc3)N2[C@@H](c2ccc(OCCO)cc2)[C@]12C(=O)Nc1ccccc12	0.375	1.35	-0.503	0.287	-0.62	-1.21	-0.00331 (inactive)	-0.522	-0.377	1.02 (inactive)
C=CCC(OC(C)=O)[C@@H]1[C@@H](N(Cc2cc3ccccc3o2)C(=O)Cc2ccc(OC)cc2)c2cc(OCCCO)ccc2N1C(=O)c1ccc2ccccc2n1 (stereo not given in full)	0.542	1.46	1.26	0.307	-1.63	2.31	-0.106 (inactive)	-0.617	0.576	-0.719 (inactive)
